Pol eta inh-1: DNA polymerase eta (human) inhibition | recombinant Pol eta, fluorescent DNA replication assay | Potency, µM (highest dose often 114 µM), without a hit: top-dose activity change, negative = inhibition, usual class: inhibitors | 390,000 compounds, 1.2% hits; further: on the % scale 0 is the no-effect control and ±100 the full control effect
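Pol eta at 10 nM preincubated with compounds 15 min at room temperature; reaction started with fluorescent substrate (50 nM final) and read kinetically at 0 and 10 min.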
L3MBTL1 inh: inhibitors of human L3MBTL1 | 230,000 compounds, 0.66% hits | Q9Y468 | Potency, µM (doses to about 57.1 µM), inactives show at the highest dose activity, negative = inhibition, usual class: inhibitors | AID 485360 | AlphaScreen L3MBTL1–H3K9me1 peptide binding; further: on the % scale 0 is the no-effect control and ±100 the full control effect; nearly all actives have a fitted effect of over 60% in size
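AlphaScreen assay: L3MBTL1 (50 nM final) was preincubated 30 min at room temperature with biotinylated H3(1-15)K9me1 peptide (75 nM final), then 30 min with library compounds; streptavidin donor and nickel chelate acceptor beads (10 ug/mL final) added, 30 min dark.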
Pol kappa inh-1: blocks human DNA polymerase kappa activity; Q9UBT6; purified Pol kappa, fluorescent DNA synthesis assay, 10 min; Potency, µM (series often up to 107 µM), inactives show top-dose activity, negative = inhibition, actives largely listed as inhibitors; 400,000 compounds, 0.53% hits; further: on the % scale 0 is the no-effect control and ±100 the full control effect
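Enzyme at 10 nM met test compounds for 15 min at room temperature. Substrate addition (50 nM final) began the reaction, which was monitored by fluorescence at 0 and 10 min.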
POLB inh: DNA polymerase beta (human) inhibition. Pol beta primer extension/strand displacement, fluorescence kinetic. Potency, µM (titrated, usually from 114 µM), without a hit: at the highest dose activity change, negative = inhibition, actives largely listed as inhibitors. P06746. 340,000 compounds, 1.3% hits; further: on the % scale 0 is the no-effect control and ±100 the full control effect
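10 nM enzyme + cpd, 15 min RT; start with substrate 50 nM final; read 0 min and after 10 min RT. Corrected, normalized data; 4-parameter Hill curve fit.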
Pol iota inh: inhibitors of human DNA polymerase iota | Q9UNA4 | Pol iota fluorescent replication assay, 10 min | Potency, µM (highest dose often 115 µM), for inactives: at the highest dose activity, negative = inhibition, usual class: inhibitors | 390,000 compounds, 1% hits
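Pol iota at 10 nM preincubated 15 min with compounds at room temperature; reaction started with fluorescent substrate, 50 nM final. Fluorescence read kinetically at 0 and 10 min; buffer-only wells as negative control.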
WRN helicase inh-1: WRN helicase (human) inhibition. WRN helicase unwinding, fluorescent forked duplex, kinetic. Potency, µM (highest dose often 114 µM), without a hit: at the highest dose activity change, negative = inhibition, usual class: inhibitors. 360,000 compounds, 0.46% hits; further: on the % scale 0 is the no-effect control and ±100 the full control effect; nearly all actives have a fitted effect of over 55% in size
Target sequence (Q14191 whole entry, looked up): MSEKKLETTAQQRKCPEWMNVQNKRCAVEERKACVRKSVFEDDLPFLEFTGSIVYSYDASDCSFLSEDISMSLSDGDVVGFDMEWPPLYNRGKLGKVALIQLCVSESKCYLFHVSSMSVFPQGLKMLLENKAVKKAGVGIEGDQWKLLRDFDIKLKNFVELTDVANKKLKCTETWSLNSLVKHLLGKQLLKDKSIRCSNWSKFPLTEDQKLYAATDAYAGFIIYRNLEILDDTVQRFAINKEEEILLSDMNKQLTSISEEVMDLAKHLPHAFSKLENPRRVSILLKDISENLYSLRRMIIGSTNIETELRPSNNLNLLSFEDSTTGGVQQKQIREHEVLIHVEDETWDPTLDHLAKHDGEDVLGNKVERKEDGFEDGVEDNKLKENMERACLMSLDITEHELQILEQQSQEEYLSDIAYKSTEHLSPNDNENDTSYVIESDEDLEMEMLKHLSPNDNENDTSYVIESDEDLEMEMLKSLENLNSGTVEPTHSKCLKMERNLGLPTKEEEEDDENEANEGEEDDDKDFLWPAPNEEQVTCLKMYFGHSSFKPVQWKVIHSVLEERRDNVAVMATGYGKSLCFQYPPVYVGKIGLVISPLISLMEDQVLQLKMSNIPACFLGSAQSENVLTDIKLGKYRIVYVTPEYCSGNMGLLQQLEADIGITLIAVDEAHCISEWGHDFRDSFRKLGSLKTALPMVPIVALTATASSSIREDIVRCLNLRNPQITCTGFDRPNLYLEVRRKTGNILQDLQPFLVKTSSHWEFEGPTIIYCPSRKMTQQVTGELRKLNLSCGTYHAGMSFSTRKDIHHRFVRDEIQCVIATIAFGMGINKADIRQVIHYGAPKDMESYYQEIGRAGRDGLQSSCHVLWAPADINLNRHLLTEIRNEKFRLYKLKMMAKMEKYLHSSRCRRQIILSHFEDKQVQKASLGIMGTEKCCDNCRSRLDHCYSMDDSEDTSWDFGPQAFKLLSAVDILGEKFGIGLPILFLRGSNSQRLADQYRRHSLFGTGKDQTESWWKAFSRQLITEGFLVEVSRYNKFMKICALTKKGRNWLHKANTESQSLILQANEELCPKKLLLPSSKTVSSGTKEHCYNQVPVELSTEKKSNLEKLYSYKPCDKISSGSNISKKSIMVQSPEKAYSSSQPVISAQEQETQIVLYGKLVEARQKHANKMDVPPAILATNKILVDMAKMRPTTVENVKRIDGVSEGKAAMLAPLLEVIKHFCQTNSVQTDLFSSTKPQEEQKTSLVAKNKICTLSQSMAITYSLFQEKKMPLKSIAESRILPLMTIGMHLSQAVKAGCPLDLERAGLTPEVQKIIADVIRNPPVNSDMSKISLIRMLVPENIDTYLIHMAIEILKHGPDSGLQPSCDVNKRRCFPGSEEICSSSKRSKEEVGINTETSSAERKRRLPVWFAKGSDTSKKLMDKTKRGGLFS
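Screening of the MLSMR collection measured strand separation of a quenched forked DNA duplex (100 nM) by 20 nM WRN with 2 mM ATP, all final. Compounds were preincubated with enzyme 15 min at room temperature.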
PGK validate: blocks T. brucei phosphoglycerate kinase | shares compounds with Pol kappa inh-1 | TbPGK coupled GAPDH assay, Kinase-Glo luminescence | Potency, µM (series often up to 57.5 µM), for the others: at the highest dose activity change, negative = inhibition, most hits filed as inhibitors | 500 compounds, 79% hits; further: on the % scale 0 is the no-effect control and ±100 the full control effect; nearly all actives have a fitted effect of over 65% in size
POLI cherry-pick: Confirm cherry-picked inhibitors of human polymerase iota | shares compounds with Pol kappa inh-1 | Potency, µM, most hits filed as inhibitors | Pol iota primer extension, TAMRA/BHQ fluorescence | 1,500 compounds, 77% hits
Pol kappa inh-2: confirmation of human DNA polymerase kappa inhibitors; shares compounds with Pol eta inh-1; purified Pol-kappa, fluorescent strand-displacement substrate; 920 compounds, 76% hits; AID 720501; Potency, µM, usual class: inhibitors
Pol eta inh-2: Pol eta (human) inhibition, cherry-pick confirmation; Potency, µM, hits mostly inhibitors; AID 720502; Pol eta primer extension, TAMRA/BHQ fluorescence, 10 min; shares compounds with Pol eta inh-1; 2,600 compounds, 64% hits
WRN helicase inh-2: WRN helicase inhibition, cherry-pick retest; 610 compounds, 63% hits; shares compounds with WRN helicase inh-1; WRN helicase DNA unwinding, fluorescence kinetic; Potency, µM (top dose mostly 57.1 µM), inactives show at the highest dose activity, negative = inhibition, usual class: inhibitors; further: nearly all actives have a fitted effect of over 65% in size
TO displacement: DNA binding via thiazole orange displacement. shares compounds with WRN helicase inh-1. thiazole orange DNA binding displacement, fluorescence. Potency, µM (doses to about 57.1 µM), for inactives: at the highest dose activity change, negative = inhibition, usual class: inhibitors. 610 compounds, 10% hits;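 further: drop in dye fluorescence marks compound binding to DNA; on the % scale 0 is the no-effect control and ±100 the full control effect; nearly all actives have a fitted effect of over 60% in size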
BLM helicase inh: blocks human BLM helicase in WRN counterscreen; Potency, µM (titrated, usually from 57.1 µM), for the others: at the highest dose activity change, negative = inhibition, actives largely listed as inhibitors; 610 compounds, 60% hits; Recombinant BLM helicase DNA unwinding, red fluorescence; shares compounds with WRN helicase inh-1; further: nearly all actives have a fitted effect of over 60% in size
* marks the source's active call; other numbers are inactive results; ? = inconclusive; nt = no result given; [ ] = dose if it differs, or a comment. The list is not random: actives were taken first. Their share in the collection is about 2.5%. The call rests on the fitted dose curve; in most records, active means well fitted curve in the direction sought with a large enough effect; inconclusive means small, poorly fitted or top-dose-only effect, or another doubt; inactive means no such curve, though single readings can be large; an effect the other way counts as inactive or inconclusive. Potency means the concentration at half of the fitted maximal effect.

SMILES	Pol eta inh-1	L3MBTL1 inh	Pol kappa inh-1	POLB inh	Pol iota inh	WRN helicase inh-1	POLI cherry-pick	Pol eta inh-2	WRN helicase inh-2	TO displacement	BLM helicase inh	others
N#CNC(=O)c1ccc(-n2cccc2/C=C2\NC(=O)N(CC(=O)Nc3ccc(F)cc3)C2=O)cc1	nt	nt	nt	nt	nt	nt	27*	48*	6.1µM*	9.6µM*	3.8µM*
O=C(COc1ccccc1-c1ccccc1)N/N=C/c1cccc2ccccc12	-4%	-2%	-19%	?	2%	-11%	nt	nt	nt	nt	nt
Oc1cc2c(cc1O)[C@H]1c3ccc(O)c(O)c3OC[C@@]1(O)C2	14µM*	35µM*	22µM*	nt	7.9µM*	45µM*	38*	27*	nt	nt	nt	Pol kappa inh-2=24*
CCOC(=O)CC(=O)CSCC(=O)Nc1ccc(C)cc1	-12%	-2%[11.4 µM]	-9%	-10%	14%	-13%	nt	nt	nt	nt	nt
COC(=O)c1ccccc1-c1ccc(/C=C2\C(=O)N(c3ccccc3)N=C2c2ccccc2)o1	-9%	-4%	9%	23%	0%	-2%	nt	nt	nt	nt	nt
O=C1NN(c2ccc(Cl)c(Cl)c2)C(=O)/C1=C/c1ccc(-c2ccccc2C(=O)O)o1	20µM*	nt	40µM*	32µM*	5µM*	32µM*	19*	30*	19µM*	-17%	-23%	Pol kappa inh-2=17*
CCN1CCc2c(sc(NC(=O)CSc3ccccc3)c2-c2nc3ccccc3s2)C1	-10%	nt	-6%	2%	-9%	nt	nt	nt	nt	nt	nt
COc1ccc(-c2nn(C)c3sc(C(=O)Nc4cc(OC)c(OC)c(OC)c4)cc23)cc1OC	40µM*	nt	50µM*	45µM*	22µM*	nt	38*	60*	9.6µM*	?	11µM*
COc1ccc(Cl)cc1-c1nc(SCC(=O)N(C)CCC#N)n[nH]1	-16%	10%	1%	?	84%	-10%	nt	nt	nt	nt	nt
CCOC(=O)C1=C(C)N=c2s/c(=C/c3cccc([N+](=O)[O-])c3O)c(=O)n2C1c1ccc(OC)cc1OC (stereo not given)	50µM*	?	-7%	1%	?	-32%[11.6 µM]	75*	76*	nt	nt	nt
Cc1ccc(S(=O)(=O)N(CC(=O)N/N=C/c2ccccc2C(=O)O)c2cc(Cl)cc(Cl)c2)cc1	-13%	-8%	-1%	1%	-7%	-11%	nt	nt	nt	nt	nt
O=C1COc2ccc(C(=O)COC(=O)c3ccc4ccccc4n3)cc2N1	?	2%	-29%	?	?	?	47*	?	14µM*	11%	8.6µM*
CCCCn1c(C)cc2c(c1=O)C1O[C@](c3ccsc3)(Cc3cc(OC)c(OC)cc31)O2	nt	nt	nt	3%[22.9 µM]	nt	nt	nt	nt	nt	nt	nt
